# Experimental data as given in PubChem BioAssay (EPA / NIEHS).
# “And” between values parts separate entries of the source, which are not always exact repeats. Equal values may be shown once. Some structures have more than one record in an assay (separate samples or runs), and their calls can disagree. The source made the active and inactive calls. The calls were made as follows: active = hit-call score of the fitted dose curve at least 0.9, where 1 is the maximum; inactive = score below 0.9.
# How the values were obtained:
# [1] = read-out: Interleukin-8 (IL8), CXCL8 (gene 3576); assay: BSK_KF3CT_IL8: BioMAP Diversity Plus: KF3CT Assay for Interleukin-8 (IL8) Biomarker Activity (AID 2284254); conditions: primary human keratinocytes with fibroblasts
# Summary of the method: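 Human keratinocyte/foreskin fibroblast co-culture dosed 24 h; IL-8 measured by ELISA relative to DMSO. Parallel cultures stained with SRB for total protein to flag cytotoxicity.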
# [2] = read-out: Macrophage Inflammatory Protein-1 Alpha (MIP1a), CCL3 (gene 6348); assay: BSK_IMphg_MIP1a: BioMAP Diversity Plus: IMphg Assay for Macrophage Inflammatory Protein-1 Alpha (MIP1a) Biomarker Activity (AID 2284255); conditions: primary human endothelial cells with macrophages
# Summary of the method: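 Co-culture of human venular endothelial cells and macrophages exposed to compounds for 24 h; MIP-1a measured by ELISA relative to DMSO. Cytotoxicity assessed in parallel cultures by sulforhodamine B total-protein staining at 560 nm.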
# [3] = read-out: Plasminogen activator inhibitor-1 (PAI1), SERPINE1 (gene 5054); assay: BSK_MyoF_PAI1: BioMAP Diversity Plus: MyoF Assay for Plasminogen activator inhibitor-1 (PAI1) Biomarker Activity (AID 2284256); conditions: primary human lung fibroblasts;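 as to outcome: PAI-1 read 24 h after compound addition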
# Summary of the method: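 Primary human lung fibroblasts treated with chemical for 24 h; PAI-1 levels quantified by ELISA relative to DMSO. Cytotoxicity was assessed in parallel cultures by SRB total-protein staining (0.1% SRB after 10% TCA fixation, 560 nm).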
# CD69, CD69 (gene 969) = assay: BSK_IMphg_CD69: BioMAP Diversity Plus: IMphg Assay for CD69 Biomarker Activity (AID 2284257); conditions: primary human endothelial cells with macrophages
# Summary of the method: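 Human venular endothelial cells co-cultured with macrophages; CD69 quantified by ELISA 24 h after compound addition. Activity fitted in the positive direction relative to DMSO baseline; cytotoxicity tracked in parallel cultures via SRB total-protein staining.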
# [4] = read-out: Eotaxin 3, CCL26 (gene 10344); assay: BSK_BF4T_Eotaxin3: BioMAP Diversity Plus: BF4T Assay for Eotaxin 3 Biomarker Activity (AID 2284258); conditions: primary human bronchial epithelial cells with fibroblasts
# Summary of the method: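 Co-culture of human bronchial epithelial cells and dermal fibroblasts, exposed to chemicals for 24 h versus DMSO. Eotaxin-3 quantified by ELISA; cytotoxicity checked in parallel cultures by sulforhodamine B total-protein staining.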
# [5] = read-out: Monocyte Chemoattractant Protein-1 (MCP1), CCL2 (gene 6347); assay: BSK_BF4T_MCP1: BioMAP Diversity Plus: BF4T Assay for Monocyte Chemoattractant Protein-1 (MCP1) Biomarker Activity (AID 2284259); conditions: primary human bronchial epithelial cells with fibroblasts
# Summary of the method: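 Co-culture of bronchial epithelial cells and dermal fibroblasts dosed with chemical; MCP-1 measured by ELISA 24 h later. Activity fitted in positive direction versus DMSO; cytotoxicity checked by SRB staining in parallel cultures.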
# [6] = read-out: Intercellular Adhesion Molecule 1 (ICAM1), ICAM1 (gene 3383); assay: BSK_BF4T_ICAM1: BioMAP Diversity Plus: BF4T Assay for Intercellular Adhesion Molecule 1 (ICAM1) Biomarker Activity (AID 2284260); conditions: primary human bronchial epithelial cells with fibroblasts
# Summary of the method: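 Co-culture of human bronchial epithelial cells and dermal fibroblasts exposed 24 h to chemical; cell-surface ICAM-1 quantified by ELISA. Parallel SRB total-protein staining assessed cytotoxicity; activity fitted relative to DMSO.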
# [7] = read-out: Interleukin-8 (IL8), CXCL8 (gene 3576); assay: BSK_MyoF_IL8: BioMAP Diversity Plus: MyoF Assay for Interleukin-8 (IL8) Biomarker Activity (AID 2284261); conditions: primary human lung fibroblasts
# Summary of the method: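 Human lung fibroblast (MyoF system) cultures dosed for 24 h, then IL-8 measured by ELISA. Response taken relative to DMSO; parallel SRB total-protein staining for cytotoxicity.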
# CD90, THY1 (gene 7070) = assay: BSK_BF4T_CD90: BioMAP Diversity Plus: BF4T Assay for CD90 Biomarker Activity (AID 2284262); conditions: primary human bronchial epithelial cells with fibroblasts
# Summary of the method: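 Co-culture of human bronchial epithelial cells and dermal fibroblasts, 24 h compound exposure. Cell-surface CD90 measured by ELISA relative to DMSO; parallel SRB total-protein staining for cytotoxicity.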
# [8] = read-out: Interleukin-8 (IL8), CXCL8 (gene 3576); assay: BSK_BF4T_IL8: BioMAP Diversity Plus: BF4T Assay for Interleukin-8 (IL8) Biomarker Activity (AID 2284263); conditions: primary human bronchial epithelial cells with fibroblasts
# Summary of the method: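 Human bronchial epithelial cells with dermal fibroblasts co-culture; IL-8 measured by ELISA 24 hours after dosing, fitted vs DMSO. Cytotoxicity tracked in parallel cultures by SRB total-protein staining.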
# [9] = read-out: Interleukin-1 alpha (IL1a), IL1A (gene 3552); assay: BSK_BF4T_IL1a: BioMAP Diversity Plus: BF4T Assay for Interleukin-1 alpha (IL1a) Biomarker Activity (AID 2284264); conditions: primary human bronchial epithelial cells with fibroblasts
# Summary of the method: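 Human bronchial epithelial cells co-cultured with dermal fibroblasts, dosed and read at 24 h. Secreted/surface IL-1α quantified by ELISA; gain-of-signal fitted relative to DMSO baseline. Parallel SRB total-protein staining tracked cytotoxicity.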
# Decorin, DCN (gene 1634) = assay: BSK_MyoF_Decorin: BioMAP Diversity Plus: MyoF Assay for Decorin Biomarker Activity (AID 2284265); conditions: primary human lung fibroblasts
# Summary of the method: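 Human lung fibroblast cultures were dosed for 24 h, and decorin was then measured by ELISA. Parallel cultures were stained with sulforhodamine B for total protein as a cytotoxicity check. Gain of signal was fitted relative to DMSO.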
# KRT18 (gene 3875) = assay: BSK_BF4T_Keratin818: BioMAP Diversity Plus: BF4T Assay for Keratin 818 Biomarker Activity (AID 2284266); conditions: primary human bronchial epithelial cells with fibroblasts
# Summary of the method: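 Co-culture of human bronchial epithelial cells and dermal fibroblasts, chemical exposure 24 h. Keratin 8/18 measured by ELISA; positive-direction fit vs DMSO. SRB total protein run in parallel cultures for cytotoxicity.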
# [10] = BSK_MyoF_SRB: Viability Assessment in the BioMAP Diversity Plus: MyoF Assay (AID 2284267); conditions: primary human lung fibroblasts;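 also: total protein by SRB absorbance in parallel cultures as cytotoxicity measure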
# Summary of the method: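 Human lung fibroblasts dosed with chemical and assessed 24 h later for overt cytotoxicity in parallel cultures. Total protein quantified by sulforhodamine B staining (0.1% SRB after 10% TCA fixation), read at 560 nm, analysed in positive direction versus DMSO baseline.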
# [11] = read-out: Matrix Metallopeptidase 1 (MMP1), MMP1 (gene 4312); assay: BSK_MyoF_MMP1: BioMAP Diversity Plus: MyoF Assay for Matrix Metallopeptidase 1 (MMP1) Biomarker Activity (AID 2284268); conditions: primary human lung fibroblasts
# Summary of the method: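 Human lung fibroblast primary cells; MMP1 measured by ELISA 24 h after dosing, fitted in the positive direction relative to DMSO. Parallel SRB staining (0.1%, after 10% TCA fixation, 560 nm) assesses overt cytotoxicity.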
# [12] = read-out: TIMP metallopeptidase inhibitor 1 (TIMP1), TIMP1 (gene 7076); assay: BSK_MyoF_TIMP1: BioMAP Diversity Plus: MyoF Assay for TIMP metallopeptidase inhibitor 1 (TIMP1) Biomarker Activity (AID 2284269); conditions: primary human lung fibroblasts
# Summary of the method: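 ELISA quantified TIMP-1 levels after 24 h dosing of primary human lung fibroblasts, with DMSO as baseline. Parallel SRB total protein staining (0.1% SRB after TCA fixation, 560 nm) flagged overt cytotoxicity.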
# [13] = read-out: Matrix Metallopeptidase 1 (MMP1), MMP1 (gene 4312); assay: BSK_BF4T_MMP1: BioMAP Diversity Plus: BF4T Assay for Matrix Metallopeptidase 1 (MMP1) Biomarker Activity (AID 2284270); conditions: primary human bronchial epithelial cells with fibroblasts
# Summary of the method: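 Co-culture of human bronchial epithelial cells and dermal fibroblasts; MMP-1 levels measured by ELISA 24 hours after chemical dosing, relative to DMSO. Cytotoxicity checked in parallel cultures by SRB total-protein staining.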
# [14] = read-out: Tissue plasminogen activator (tPA), PLAT (gene 5327); assay: BSK_BF4T_tPA: BioMAP Diversity Plus: BF4T Assay for Tissue plasminogen activator (tPA) Biomarker Activity (AID 2284272); conditions: primary human bronchial epithelial cells with fibroblasts
# Summary of the method: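 tPA level quantified by ELISA at 24 h post-treatment in bronchial epithelial/dermal fibroblast co-cultures, gain of signal scored against DMSO baseline. Parallel cultures stained with 0.1% SRB (560 nm) to flag overt cytotoxicity.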
# [15] = read-out: Matrix Metallopeptidase 3 (MMP3), MMP3 (gene 4314); assay: BSK_BF4T_MMP3: BioMAP Diversity Plus: BF4T Assay for Matrix Metallopeptidase 3 (MMP3) Biomarker Activity (AID 2284271); conditions: primary human bronchial epithelial cells with fibroblasts
# Summary of the method: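 Co-culture of human bronchial epithelial cells and dermal fibroblasts dosed 24 h; MMP-3 measured by ELISA, positive-direction fit versus DMSO. Cytotoxicity tracked by SRB total-protein staining (560 nm) in parallel cultures.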
smiles,measurement,setting,value
FC(F)(I)C(F)(F)C(F)(F)C(F)(F)I,AC50,[1],45.8 µM (active) and 47.4 µM (active)
same,outcome,[1],inactive
same,outcome,[2],inactive
same,AC50,[3],55.6 µM (active) and 46 µM (active) and 56.7 µM (active)
same,AC50,"CD69, CD69 (gene 969)",10.1 µM (active)
same,outcome,"CD69, CD69 (gene 969)",inactive
same,AC50,[4],57.1 µM (active) and 50.6 µM (active)
same,outcome,[4],inactive
same,AC50,[5],38 µM (active) and 42.1 µM (active) and 42.5 µM (active)
same,AC50,[6],45.7 µM (active) and 47.8 µM (active) and 51.6 µM (active)
same,AC50,[7],57.5 µM (active) and 48 µM (active) and 48.5 µM (active)
same,outcome,"CD90, THY1 (gene 7070)",inactive
same,AC50,[8],45.6 µM (active) and 51 µM (active) and 55.6 µM (active)
same,AC50,[9],55.2 µM (active) and 45.6 µM (active) and 47.3 µM (active)
same,AC50,"Decorin, DCN (gene 1634)",45.8 µM (active) and 45.9 µM (active) and 54.5 µM (active)
same,AC50,KRT18 (gene 3875),46.6 µM (active) and 47.8 µM (active) and 47.4 µM (active)
same,AC50,[10],46.5 µM (active) and 53 µM (active) and 53.4 µM (active)
same,AC50,[11],52 µM (active) and 48.5 µM (active)
same,outcome,[11],inactive
same,AC50,[12],56 µM (active) and 47.7 µM (active) and 46.9 µM (active)
same,AC50,[13],51.2 µM (active) and 48.6 µM (active) and 50.2 µM (active)
same,AC50,[14],39.8 µM (active) and 46.2 µM (active) and 48.8 µM (active)
FC(F)(F)C(F)(F)C(F)(F)N(C(F)(F)C(F)(F)C(F)(F)F)C(F)(F)C(F)(F)C(F)(F)F,outcome,[1],inactive
same,outcome,[2],inactive
same,outcome,[3],inactive
same,AC50,"CD69, CD69 (gene 969)",1.09 µM (active)
same,outcome,"CD69, CD69 (gene 969)",inactive
same,outcome,[4],inactive
same,outcome,[5],inactive
same,outcome,[7],inactive
same,outcome,"CD90, THY1 (gene 7070)",inactive
same,outcome,[8],inactive
same,outcome,[9],inactive
same,outcome,"Decorin, DCN (gene 1634)",inactive
same,outcome,KRT18 (gene 3875),inactive
same,outcome,[10],inactive
same,outcome,[11],inactive
same,outcome,[12],inactive
same,outcome,[13],inactive
same,outcome,[14],inactive
FC(F)(F)C(F)(F)CNCC(F)(F)C(F)(F)F,outcome,[1],inactive
same,outcome,[2],inactive
same,outcome,[3],inactive
same,outcome,"CD69, CD69 (gene 969)",inactive
same,outcome,[4],inactive
same,outcome,[5],inactive
same,outcome,[7],inactive
same,outcome,"CD90, THY1 (gene 7070)",inactive
same,outcome,[8],inactive
same,outcome,[9],inactive
same,outcome,"Decorin, DCN (gene 1634)",inactive
same,outcome,KRT18 (gene 3875),inactive
same,outcome,[10],inactive
same,outcome,[11],inactive
same,outcome,[12],inactive
same,outcome,[13],inactive
same,outcome,[15],inactive
same,outcome,[14],inactive
OCC(F)(F)C(F)(F)C(F)(F)C(F)F,outcome,[1],inactive
same,outcome,[2],inactive
same,outcome,[3],inactive
same,outcome,"CD69, CD69 (gene 969)",inactive
same,outcome,[4],inactive
same,outcome,[5],inactive
same,outcome,[7],inactive
same,outcome,"CD90, THY1 (gene 7070)",inactive
same,outcome,[8],inactive
same,outcome,[9],inactive
same,AC50,"Decorin, DCN (gene 1634)",5.95 µM (active)
same,outcome,"Decorin, DCN (gene 1634)",inactive
same,outcome,KRT18 (gene 3875),inactive
same,outcome,[10],inactive
same,outcome,[11],inactive
same,outcome,[12],inactive
same,outcome,[13],inactive
same,outcome,[14],inactive
O=C(O)C(F)(F)C(F)(F)C(F)F,outcome,[1],inactive
same,outcome,[2],inactive
same,outcome,[3],inactive
same,outcome,"CD69, CD69 (gene 969)",inactive
same,outcome,[4],inactive
same,outcome,[5],inactive
same,outcome,[7],inactive
same,outcome,"CD90, THY1 (gene 7070)",inactive
same,outcome,[8],inactive
same,outcome,[9],inactive
same,AC50,"Decorin, DCN (gene 1634)",30 µM (active)
same,outcome,"Decorin, DCN (gene 1634)",inactive
same,outcome,KRT18 (gene 3875),inactive
same,outcome,[10],inactive
same,outcome,[11],inactive
same,outcome,[12],inactive
same,outcome,[13],inactive
same,outcome,[15],inactive
same,outcome,[14],inactive
